Drawing on PubChem BioAssay (NCI), this text covers growth for 14 compounds.

What all share (test): NCI-60 one-dose screen, 48 h (100 = growth as untreated, 0 = no growth, -100 = all killed)
Common to all, as to conditions: 10 µM

In experiment [1] the test system is NCI-H23 lung.
For experiment [2], the system named is NCI-H226 lung.
Experiment [3] concerns NCI-H322M lung.
Experiment [4] has as its system HOP-62 NSCLC.
For experiment [5], the system named is NCI-H460 lung.
The test system of experiment [6] is HOP-92 NSCLC.
Experiment [7] relates to NCI-H522 lung.
For experiment [8], the system named is A549/ATCC NSCLC.
Experiment [9] relates to 786-0 renal.
Experiment [10] has as its system COLO 205 colon.

Structures are written as SMILES. About 83,000 compounds went through this panel and 20% of them were active in at least one assay; those are over-represented in the sample as a whole.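 Single-concentration screen, 48 h exposure, 96-well plates. Endpoint: percent growth. Below 10 = active.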 A number with no mark means an inactive call. Calls of active or inactive are those of the source.

Consider `COc1ccc(C(=O)/C=C/c2cc(-c3ccc4c(c3)OCO4)n[nH]2)cc1OC`, for which the growth was 61.6% in [1]; 39.6% in experiment [2]; 36.3% in [3]; 51.1% in [4]; 15.7% in experiment [5]; 55.7% in experiment [6]. Moreover, the growth in [7] is 19.4%; in [8], 37.9%; in experiment [9] it was 71.7%; in experiment [10] it was 56.1%.
As to `CCCCN(CCCC)c1ccc(C(=NC(C)CCCN(CC)CC)c2ccc(N(C)C)cc2)cc1` (centres undefined), the growth in experiment [1] was -60.3% (active); in experiment [2], -34.9% (active); in [3], -14.2% (active); in experiment [4], -80.4% (active); in [5] it was -76.9% (active); in experiment [6], -45.5% (active). In addition, the values for the growth in [7], in experiment [9] and in experiment [10] were -66.8% (active), -86.4% (active) and -88.4% (active), respectively.
With `COc1ccc2oc(=O)cc(C3c4ccc([nH]4)C(c4cc(=O)oc5ccc(OC)cc45)c4ccc([nH]4)C(c4cc(=O)oc5ccc(OC)cc45)c4ccc([nH]4)C(c4cc(=O)oc5ccc(OC)cc45)c4ccc3[nH]4)c2c1` (centres undefined), the growth in experiment [1] is -12.4% (active); in experiment [2], 15.8%; in experiment [3] it was 27.9%; in experiment [4] it was 17.6%; in [5] it was 6.39% (active); in experiment [6], 41.8%. The growth in experiment [7] was -71.9% (active); in [8], 41.1%; in experiment [9] it was -24% (active); in [10], -76.7% (active).
`COC(=O)c1cnc2c(c1)Oc1ccc(Cl)cc1-c1cc(C)nn1-2`: the growth is 74.5% in experiment [1]; 66.3% in [2]; 66.9% in experiment [3]; 68.3% in experiment [4]; 29.5% in [5]; 85.6% in experiment [6]. Moreover, the growth was 82.3% in experiment [7], 97.5% in [9] and 71.5% in [10].
With `COc1ccc(-c2oncc2-c2cc(OC)c3c(c2)OCO3)cc1`, the growth was 47.7% in experiment [1]; 77.5% in experiment [2]; 39% in [3]; 33.2% in [4]; 11.5% in [5]; -3.69% (active) in [6]. Besides, the growth in [7] is 3.28% (active); in experiment [9] it was 36.6%; in experiment [10] it was 15%.
Turning to `COC(=O)[C@]12CC[C@@H](C)[C@H](C)[C@@H]1C1=CC[C@@H]3[C@@]4(C)CC(=O)[C@H](O)[C@@](C)(CO)[C@@H]4C(=O)C[C@@]3(C)[C@]1(C)CC2`, the growth in experiment [1] is -14.2% (active); in experiment [2] it was -5.55% (active); in experiment [3], 18.4%; in experiment [4], -21.5% (active); in experiment [5], -48.9% (active); in experiment [6], -22.5% (active). Also, the growth in experiment [7] was -65.9% (active); in [9], 0.121% (active); in [10], -64.6% (active).
Take `Cc1nn2c(/C=C3/C(=O)Nc4ccc(Cl)cc43)c(-c3ccccc3)nc2s1`: the growth was 51.4% in experiment [1]; 33.4% in experiment [2]; 12.7% in experiment [3]; -19.8% (active) in experiment [4]; 25.7% in experiment [5]; -5.92% (active) in experiment [6]. Also, the growth in experiment [7] is 43.6%; in experiment [9], 41.2%; in [10], 49.7%.
For the compound `COc1ccc2nc(-c3ccccc3)cc(C(C)=O)c2c1`, the growth in experiment [1] is 89.8%; in experiment [2], 87.6%; in experiment [3], 84.7%; in experiment [4], 78.3%; in experiment [5], 99.1%; in experiment [6], 71.5%. The growth is 80.9% in [7], 95.8% in experiment [9] and 110% in experiment [10].
Take `COc1cc([C@@H]2c3cc4c(cc3[C@H](SC(=N)N)[C@H]3COC(=O)[C@H]23)OCO4)cc(OC)c1OC`: the growth in experiment [1] was 13.7%; in [2], 0.754% (active); in experiment [3], 13%; in [4], 51.4%; in experiment [5], 5.84% (active); in [6], 68.5%. The growth in [7] was -7.12% (active); in experiment [9] it was 10.3%; in [10], -67.2% (active).
As for `CCOC(=O)Nc1ccc2c(c1)C(=O)N(CC)c1ccccc1O2`, the growth was 30.1% in [1]; 14.5% in experiment [2]; 50% in experiment [3]; 24.8% in experiment [4]; 9.56% (active) in experiment [5]; 33.7% in experiment [6]. For the same compound, the results for the growth in experiment [7], in experiment [9] and in [10] were -39% (active), 31.1% and -29.8% (active), respectively.
For the compound `O=C(Nc1cccc(Cl)c1)OCC(COC(=O)Nc1cccc(Cl)c1)(COC(=O)Nc1cccc(Cl)c1)[N+](=O)[O-]`, the growth in [1] was 22.9%; in [2], 66.4%; in [3], 45.8%; in experiment [4] it was 41.8%; in experiment [5] it was 17.9%; in [6] it was 18.6%. The values for the growth in experiment [7], in experiment [9] and in experiment [10] were 27.4%, 32.8% and 35.5%, respectively.
For the compound `CCCC(C)c1ccc(OCCCCCCN2CCNCC2)cc1` (centres undefined), the growth was 61.6% in experiment [1]; 89.3% in experiment [2]; 58.3% in [3]; 66.6% in experiment [4]; 6.72% (active) in [5]; 25.1% in experiment [6]. For the same compound, the growth is 3.3% (active) in experiment [7], -21.1% (active) in experiment [9] and -68.3% (active) in experiment [10].
In the case of `COc1ccc2c(=O)cc(C(Cl)(Cl)Cl)oc2c1`, the growth is -18.4% (active) in experiment [1]; -29.2% (active) in experiment [2]; -17.6% (active) in [3]; -14.8% (active) in experiment [4]; -7.69% (active) in experiment [5]; -26.1% (active) in [6]. Besides, the growth in experiment [7] was -51.7% (active); in [9], 8.97% (active); in experiment [10] it was -88.4% (active).
For the compound `COc1ccc(C2C=C(c3ccc(Cl)cc3)N=C3SC=CN32)c(Br)c1` (centres undefined), the growth was 71.6% in [1]; 81.4% in experiment [2]; 112% in experiment [3]; 87.3% in experiment [4]; 76.7% in experiment [5]; 76.2% in experiment [6]. In addition, the growth in [7] was 65.5%; in [8], 56.8%; in experiment [9], 89.6%; in [10] it was 70.4%.
